# Experimental data from PubChem BioAssay AID686964 (The Scripps Research Institute Molecular Screening Center, 2013).
# About 1,100 (0.3%) of roughly 370,000 compounds were called active. The entries come from a sample that favours actives as a whole. Unmarked numbers belong to inactive results. Rule as the data show it: active = inhibition above about 13%; inactive = the rest.
# Target: Methyl-CpG-binding domain protein 2 (Homo sapiens) (UniProt Q9UBB5)
# Assay: inhibitors of MBD2 binding to methylated DNA, primary screen, biochemical, TR-FRET, DNA-binding domain, human (AID 686964)
# Settings: MBD2 binding to methylated oligonucleotide, at 4.4 µM, hits give high values
# Sequence of Methyl-CpG-binding domain protein 2 (Homo sapiens) (Q9UBB5 whole entry, looked up, the tested form may be a part): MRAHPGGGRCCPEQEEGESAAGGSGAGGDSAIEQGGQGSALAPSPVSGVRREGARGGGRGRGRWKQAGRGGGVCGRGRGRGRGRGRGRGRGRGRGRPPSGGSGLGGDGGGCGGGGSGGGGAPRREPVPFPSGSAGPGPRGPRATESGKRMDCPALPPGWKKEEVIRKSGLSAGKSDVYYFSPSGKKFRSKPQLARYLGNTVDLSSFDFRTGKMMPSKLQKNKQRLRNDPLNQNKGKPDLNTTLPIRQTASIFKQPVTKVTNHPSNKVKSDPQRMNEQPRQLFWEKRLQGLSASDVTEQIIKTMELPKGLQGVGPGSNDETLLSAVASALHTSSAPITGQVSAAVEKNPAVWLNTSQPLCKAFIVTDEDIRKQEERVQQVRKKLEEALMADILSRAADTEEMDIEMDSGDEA
row,SMILES,inhibition
1,O=C(O)Cn1cnc2c(NCc3ccccc3)ncnc21,-3.02%
2,CCOC(=O)CCP(=O)(O)C(O)(c1ccccc1)c1ccccc1,28.3% (active)
3,COc1ccc(CSc2nnc(-c3cccc(C)c3)n2C)cc1,0%
4,COc1ccc(-c2noc(CCCC(=O)NC3CCCC3)n2)cc1OC,-2.51%
5,CC(C)CSc1nnc(-c2cccnc2)n1Cc1ccccc1,-2.93%
6,COC(=O)c1cccc(NC(=O)c2cccc(N3C(=O)CCC3=O)c2)c1,13.4% (active)
7,CCCN(CC(=O)NC(=O)NC1CCCCC1)CC(=O)Nc1cc(Cl)ccc1Cl,-5.45%
8,CC(=O)Nc1cccc(C(=O)OCN2C(=O)c3ccccc3C2=O)c1,6.26%
9,Cc1ccc(Cc2cnc(N)s2)o1,19.8% (active)
10,COc1ccc2[nH]c3c(C)c4cc[n+](C)cc4c(C)c3c2c1,109% (active)
11,CC(C)(C)C1C/C(=C/c2ccco2)C(=O)/C(=C/c2ccco2)C1 (stereo not given),72% (active)
12,COc1ccc(NS(=O)(=O)c2cc3c(cc2C)N(C(C)=O)CCO3)cc1,-5.65%
13,O=C(Nc1c2c(nn1-c1ccccc1)CS(=O)(=O)C2)C1CCCC1,2.43%
14,COC(=O)c1ccc2nc(-c3cccc(Br)c3)c(Cc3ccc(OC)cc3C)n2c1,14.9% (active)
15,CC(CCN1CCC(C(O)(c2ccccc2)c2ccccc2)CC1)Oc1ccc([N+](=O)[O-])cc1Cl (stereo not given),1.05%
16,COC(=O)C[C@@H]1CC[C@@H]2[C@@H](COc3ccc(NC(=O)Nc4ccc(F)c(F)c4)cc3C(=O)N2C)O1,-6.09%
17,COc1ccc(C2Nc3ccccc3C(=O)N2Cc2cccs2)cc1COc1c(C)cccc1C (stereo not given),-1.94%
18,CCOc1ccc(N(CC(=O)NCCc2ccc(F)cc2)S(=O)(=O)c2ccccc2)cc1,4.6%
19,CCCCCCCCN1C(=O)[C@@H](CC(=O)N2CCN(C(=O)OCC)CC2)C[C@@]2(C(=O)OC)C1=C[C@H](C1CCCC1)O[C@@H]2C,-0.47%
20,CCC[C@H]1C(=O)CC[C@@]23CCCN2C(=O)CCC[C@@H]13,-0.46%
21,CCCc1nnc(SCC(=O)N2C(C)CCCC2C)n1CC (stereo not given),3.6%
22,CSc1ccc(CNCCN2CCOCC2)cc1,2.47%
23,COc1ccc(-c2ccc(CCC(=O)O)n2-c2ccc(O)cc2)cc1,-0.88%

row,SMILES,inhibition
1,CSc1nnc(-c2ccc(C(F)(F)F)cn2)o1,2.79%
2,O=C(NS(=O)(=O)c1cccs1)[C@H]1O[C@@H](n2ccc(=O)[nH]c2=O)[C@H](O)[C@@H]1O,3.05%
3,O=C(O)CCn1c(O)c(C=C2N=c3ccccc3=N2)sc1=S,-4.63%
4,COC(=O)CN1C(=O)N/C(=C/c2ccc(OC)c(C)c2OC)C1=O,-3.97%
5,COC(CNC(=O)[C@H](Cc1ccccc1)NC1(C(=O)NC2CCCCC2)CCCCC1)OC,6.86%
6,C/C=C/c1ccc(OCCCCN2CCC(C)CC2)c(OC)c1,-2.18%
7,CCOC(=O)[C@]12CCCC=C1N(CCCOC)C(=O)[C@@H]2CC(=O)N1CCOCC1,-0.28%
8,COc1ccc(CCNC(=O)CN(c2ccccc2)S(=O)(=O)c2ccccc2)cc1,2%
9,CCC(=O)Nc1ccc2c(c1)C(=O)N(C)[C@@H]1CC[C@@H](CC(=O)NCCc3ccccc3)O[C@H]1CO2,-1.77%
10,O=C(CSc1nc2ccccc2nc1N1CCCCC1)N1CCN(S(=O)(=O)c2cccc([N+](=O)[O-])c2)CC1,-6.32%
11,O=C(c1c[nH]c2ccccc12)N1CCC(Oc2cccnc2)CC1,-6.13%
12,CCOC(=O)C1C(c2ccc(O)cc2)NC(=O)NC1(O)C(F)(F)F (stereo not given),-5.62%
13,CCOc1ccc(-n2c(SCC(=O)Nc3cc(C)c(NC(=O)c4ccccc4)cc3OC)nnc2-c2cccs2)cc1,-6.74%
14,COc1ccc(C2NC(=O)N(C)C(C)=C2[N+](=O)[O-])cc1 (stereo not given),0.13%
15,Cc1cc(C)c(S(=O)(=O)Nc2c(C)n(C)n(-c3ccccc3)c2=O)cc1[N+](=O)[O-],-5.79%
16,O=C(Nc1cc(F)cc(F)c1)OC1CCC12CCC(c1ccccc1)CC2 (stereo not given),0.3%
17,CCc1ccccc1NC(=O)CN(c1ccc(OC)cc1OC)S(=O)(=O)c1ccccc1[N+](=O)[O-],2.54%
18,Cc1ccc(-c2ccnc3nc(Sc4ncc(C(F)(F)F)cc4Cl)nn23)cc1,14.8% (active)
19,Cc1ccc(OCc2nnc(SC/C=C/c3ccccc3)n2Cc2ccco2)cc1,-3.87%
20,CCCCC(=O)N[C@@H]1CC[C@@]23CCCN2C(=O)CCC[C@H]3[C@H]1C,-0.72%
21,CCOC(=O)c1ccccc1NC(=O)COC(=O)CCC(=O)N1CCOCC1,3.48%
22,Cc1ccc(Cn2cc(CN3[C@@H](C)COc4cc(Br)ccc4S3(=O)=O)nn2)cc1,-5.2%
23,COc1ccc(OCc2cc(C(=O)NCC3(C)COC3)no2)c(Cl)c1,17.4% (active)

row,SMILES,inhibition
1,CCOC(=O)c1ccc(-n2c(CCC(=O)O)ccc2-c2ccccc2)cc1,14.6% (active)
2,COc1ccccc1C(=O)NCC(=O)OCC(=O)NNC(=O)c1ccc(Br)cc1,-6.8%
3,c1ccc2cc3c(NCCN4CCOCC4)ccnc3cc2c1,15.3% (active)
4,COc1ccc(-n2c(C)cc(C(=O)CSc3nnc(-c4cccs4)o3)c2C)cc1,15.1% (active)
5,Cc1c(C(=O)NCCN(C)C)oc2ccc(S(=O)(=O)N3CCCC3)cc12,4.85%
6,CCc1ccccc1NC(=O)CSc1nnc(-c2cccs2)o1,2.5%
7,O=C(NCCc1c[nH]c2ccccc12)OCc1cn(-c2c(F)cccc2F)nn1,-6.28%
8,Cc1cc2c(nc1C)CCCN2C,-0.93%
9,C[C@H]1[C@H](NC(=O)c2cccc(N(C)C)c2)CC[C@@]23CCCN2C(=O)CCC[C@@H]13,-0.56%
10,CCOc1ccc(S(=O)(=O)N2CCC(c3ccccc3)CC2)cc1C(=O)O,22.6% (active)
11,CCOc1nc(OCC)nc(-n2cc(-c3ccccc3)nn2)n1,-0.3%
12,Cc1cc(Cl)ccc1N1C(=O)CC(SCCC(=O)O)C1=O (stereo not given),2.13%
13,COc1ccc(Cl)cc1NC(=O)COC(=O)c1ccc(Br)o1,-1.28%
14,CN(C(=O)COC(=O)c1cc(-c2ccco2)nc2ccccc12)C1CCS(=O)(=O)C1 (stereo not given),17.8% (active)
15,Cc1cc(NCCc2c[nH]c3ccccc23)ccc1Oc1cccnc1,-2.55%
16,CC(C)C(=O)N1CCC2(CC1)Oc1ccc(F)cc1C(=O)C21CC(c2ccccc2)=NO1 (stereo not given),-4.91%
17,Cc1cc(C)c(S(=O)(=O)NCC2CCC(C(=O)NCc3ccc4c(c3)OCO4)CC2)c(C)c1 (stereo not given),1.75%
18,O=c1[nH]cnc2c1c(-c1ccccc1)cn2-c1ccc(F)cc1,4.57%
19,c1nc(COc2nsnc2N2CCOCC2)cs1,-0.47%
20,CCOC(=O)c1c(C)[nH]c(C(=O)NCCN2CCOCC2)c1C,4.74%
21,C=CCN1C(=O)[C@@H](CC(=O)N2CCN(C(=O)c3ccco3)CC2)[C@]2(C(=O)OC)CCCCC=C12,3.2%
22,CO/N=C(/CS(=O)(=O)c1ccc(Br)cc1)c1ccc(OC)cc1,14% (active)
23,Cc1ccc(Cn2cc(COC(=O)N(C)Cc3ccccc3)nn2)cc1,3.5%

row,SMILES,inhibition
1,CCCSc1nc2sc3c(c2c(=O)n1-c1ccc(OC)cc1)CCN(C)C3,-2%
2,CC(C)CC(COCc1ccc(Cl)cc1)N1CCN(C(=O)c2ccc(C(F)(F)F)cc2)CCC1=O (stereo not given),4.33%
3,O=C(CC1CCCCC1)Nc1c2c(nn1-c1ccc(F)cc1)CS(=O)(=O)C2,15.6% (active)
4,CCCCCN1CCCCC(NC(=O)C(C)CCC)C1=O (stereo not given),0.39%
5,Nc1ccccc1C(=O)NC1CCCCNC1=O (stereo not given),16.1% (active)
6,O=C(CCCCCN1C(=O)C2C3C=CC(C3)C2C1=O)Nc1ccccc1 (stereo not given),-6.87%
7,COC(=O)CNc1nc(Cl)nc(N2CCC(C)CC2)n1,2.21%
8,COc1ccc(-c2ccc(CCC(=O)O)n2NC(=O)c2ccc(C(C)(C)C)cc2)cc1,-1.3%
9,COCCNC(=O)Nc1ccc2nc(-c3ccco3)c(-c3ccco3)nc2c1,53.7% (active)
10,COc1ccc(-c2cc(=O)oc3cc(OCC(=O)N(C)C4CCS(=O)(=O)C4)ccc23)cc1 (stereo not given),2.11%
11,COC(=O)c1ccc2nc(-c3ccc(F)cc3)c(Cc3ccc(C)cc3)n2c1,3.12%
12,COCCNC(=S)c1ccc(OC)cc1,0.26%
13,Cc1ccc(CN2CCNC(=O)C2CC(=O)NCc2csc(C(C)C)n2)cc1 (stereo not given),0.13%
14,CCOc1cc(N2CCOCC2)c(OCC)cc1NC(=O)c1cc(C)nc2ccccc12,13.2% (active)
15,N#Cc1ccccc1CN1C(=O)S/C(=C/c2cccn2-c2cccc(C(=O)O)c2)C1=O,10.6%
16,Cc1cc(C)c2nc(-c3cccnc3)cc(C(=O)Nc3ccc(S(=O)(=O)Nc4onc(C)c4C)cc3)c2c1,-1.74%
17,COc1cc(NC(=O)C2CCCN(S(=O)(=O)c3ccc(C(C)(C)C)cc3)C2)cc(OC)c1 (stereo not given),-0.54%
18,C[C@H](O)[C@@H]1C(=O)N2CCc3c([nH]c4c(-c5ccc6c(c5)OCO6)cccc34)[C@@H]2C[C@@H]1N(C)C(=O)c1ccco1,-2.04%
19,CC(=O)c1ccc(OCC(=O)N(C)C2CCS(=O)(=O)C2)cc1 (stereo not given),1.21%
20,COc1ccccc1C(=O)Nn1cnnc1,3.63%
21,O=C(NCc1ccc(Cl)cc1)C1CCCN(c2nc3ccccc3o2)C1 (stereo not given),-3.29%
